Most compounds without a hit are left out; they make up all but 22% or so of the library.
Measles CPE = protection of cells from measles virus. hit rate 1.5% among 140,000. protection (pct of control), % at 4 µM. AID 841. Measles virus-infected cells, CPE protection, absorbance; in the data active = protection mostly above about 24%, no sharp cut-off; inactive = mostly below about 26%
CYP2C19 activ = cytochrome P450 2C19 (human) activation; recombinant CYP2C19, luciferin-H EGE luminescence; active compounds read high; 0 = fully inhibited enzyme, 1 = untreated enzyme; AID 1025; activation factor at 5 µM; P33261; 96,000 tested, under 10 active;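 active = activation factor of at least 2 at 5 µM in the primary screen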
CYP2C9 inh = inhibitors of human CYP2C9. P11712. CYP2C9 Supersomes, luciferin-H conversion, luminescence. inhibition, % at 5 µM. hit rate 20% among 96,000. AID 777;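 active = blocking of liver enzyme CYP2C9 beyond about 50% at 5 µM, limit read from the data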
Target sequence (P11712 whole entry, looked up): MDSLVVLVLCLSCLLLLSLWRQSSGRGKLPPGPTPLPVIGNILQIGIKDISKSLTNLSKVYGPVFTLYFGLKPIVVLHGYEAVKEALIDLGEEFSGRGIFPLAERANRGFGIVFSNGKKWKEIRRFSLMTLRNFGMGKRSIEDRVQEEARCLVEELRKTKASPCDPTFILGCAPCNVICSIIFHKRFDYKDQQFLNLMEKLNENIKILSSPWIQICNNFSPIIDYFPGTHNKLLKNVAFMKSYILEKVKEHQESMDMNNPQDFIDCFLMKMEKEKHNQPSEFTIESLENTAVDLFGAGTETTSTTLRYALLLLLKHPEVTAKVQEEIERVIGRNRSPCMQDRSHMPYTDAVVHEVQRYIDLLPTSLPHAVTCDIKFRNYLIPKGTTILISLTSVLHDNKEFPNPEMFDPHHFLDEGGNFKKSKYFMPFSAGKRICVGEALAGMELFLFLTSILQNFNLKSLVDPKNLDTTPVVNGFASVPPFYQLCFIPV
CYP2C19 inhib = blocks human cytochrome P450 2C19. P33261. CYP2C19 Supersomes, luciferin-H EGE luminescence, 30 min. inhibition, % at 5 µM. hit rate 21% among 96,000. AID 778;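 active = CYP2C19 inhibition above a set limit at 5 µM in the primary screen, cut at about 50% in these data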
CYP2C9 activ = CYP2C9 (human) activation | P11712 | recombinant CYP2C9, luciferin-H conversion, luminescence; active compounds read high; factor 1 = untreated enzyme, 0 = blocked | activation factor at 5 µM | hit rate 1.4% among 96,000 | AID 1024;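 active = activation factor of 2 or more for CYP2C9 at a 5 µM dose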
Of the large screens only hits and unclear results are named; the others gave an inactive call.

CN(Cc1ccccc1)c1oc(COc2ccccc2F)nc1C#N	CYP2C9 inh 99, CYP2C19 inhib 100
Cc1ccc(S(=O)(=O)N2CCCC2C(=O)Nn2cnnc2)cc1 (stereo unspecified)	none
CCn1cc(C(=O)OCC(=O)Nc2cc(S(=O)(=O)N(C)C)ccc2C)c(=O)c2ccc(C)nc21	none
Cc1ccc(NC(=S)NC(NC(=O)C(C)(C)C)C(Cl)(Cl)Cl)c(C)c1 (stereo unspecified)	CYP2C9 inh 90
CCOC(=O)Cc1csc(NC(=O)CSc2nc3sc(C(=O)O)c(C)c3c(=O)[nH]2)n1	CYP2C9 inh 84
O=C(CSc1cccs1)Nc1ccc2ccccc2c1	CYP2C9 inh 64, CYP2C19 inhib 60
COc1cc(-c2csc(C)n2)ccc1O	none
CCOc1c(Br)ccc2c1sc1nc[nH]c(=O)c12	CYP2C19 inhib 98
Cn1c(SCC(=O)c2ccccc2)nnc1-c1ccco1	none (no result: CYP2C19 activ, CYP2C9 inh, CYP2C19 inhib, CYP2C9 activ)
Cc1ccc(C(=O)Nc2ccc3c(c2)OCO3)cc1	none
COc1cccc(C2CC(c3ccc(Cl)cc3Cl)n3nc(N)nc3N2)c1 (stereo unspecified)	CYP2C19 inhib 90
CCOc1ccc(CN2CCC(=O)NC2=O)cc1	none
O=C1c2ccccc2C(=O)N1Cc1nc2ccccc2c(=O)n1CCCn1ccnc1	CYP2C9 inh 91.7, CYP2C19 inhib 87.5
CCOC(=O)c1c(-c2ccccc2)csc1NC(=O)c1nn(CC)cc1Br	none
COc1ccc2sc3ccccc3c(=O)c2c1	none
O=C(N/N=C1/CC2C=CCC12)c1ccco1 (stereo unspecified)	none (no result: CYP2C19 activ, CYP2C9 inh, CYP2C19 inhib, CYP2C9 activ)
NC(=O)C1CCN(C(=O)CSc2nc3ccccc3s2)CC1	none
N#CC(C#N)=c1ccc2c(c1)N1C3=C(CCCC3)CC3CCCCC31N=2 (stereo unspecified)	CYP2C9 inh 97.8, CYP2C19 inhib 90.0
COc1ccc(O[C@H]2C=C[C@@H](c3ccccc3)O[C@@H]2CO/N=C(\C)CCN2CCCCc3nc(C)c(C)cc32)cc1	Measles CPE 23.3 (no result: CYP2C19 activ, CYP2C9 inh, CYP2C19 inhib, CYP2C9 activ)
c1ccc2c(c1)oc1c(NCCCN3CCOCC3)ncnc12	none
O=C(c1ccc(NS(=O)(=O)c2ccccc2)cc1)N1CCN(Cc2ccc3c(c2)OCO3)CC1	CYP2C9 inh 94
c1ccc(COc2ccc(CNCc3cccs3)cc2)cc1	CYP2C19 inhib 54
O=C(COC(=O)Cc1ccc(-c2ccccc2)cc1)NCc1ccc(F)cc1	none (no result: CYP2C19 activ, CYP2C9 inh, CYP2C19 inhib, CYP2C9 activ)
CCC1S/C(=C(\C#N)C(=O)NCc2ccco2)N(c2ccc(F)cc2)C1=O (stereo unspecified)	none
Cc1ccc(C(C)NC(=O)c2ccco2)cc1 (stereo unspecified)	none (no result: CYP2C19 activ, CYP2C9 inh, CYP2C19 inhib, CYP2C9 activ)
O=C(CCCCCn1c(=S)[nH]c2cc3c(cc2c1=O)OCO3)N1CCN(Cc2ccccc2)CC1	CYP2C9 inh 69.6
CCOC(=O)C1CCN(CC(=O)Nc2c(C(=O)OC)[nH]c3ccc(Cl)cc23)CC1	CYP2C19 inhib 73
Cc1ccnc2c(N3C(=O)C4C5C=CC(C5)C4(C)C3=O)cccc12 (stereo unspecified)	none
COC(=O)c1ccccc1NC(=O)Cn1c(=O)n(Cc2ccccc2)c(=O)c2c(C)c(C)sc21	none (no result: CYP2C19 activ, CYP2C9 inh, CYP2C19 inhib, CYP2C9 activ)
CCc1cccc(NC(=O)Cn2c(-c3ccccc3)cc(C(C)=O)c2C)c1	none (no result: CYP2C19 activ, CYP2C9 inh, CYP2C19 inhib, CYP2C9 activ)
CC(C)(C)NC(=O)C(c1ccco1)N(C(=O)c1csnn1)c1ccccc1 (stereo unspecified)	none
CCOC(=O)CNC(=O)CSc1nnc(-c2ccccc2)n1Cc1ccco1	none
Cc1cc(Br)ccc1NC(=O)CN1C(=O)C2C3CC(c4ccccc4)C(C3)C2C1=O (stereo unspecified)	CYP2C9 inh 68
N#CC1=C2SCC(O)(c3ccccc3)N2C(=O)CC1c1cccs1 (stereo unspecified)	CYP2C9 inh 99.3, CYP2C19 inhib 81.6
COc1ccc(CCNC(=O)CCc2ccc(S(=O)(=O)NC(C)C)cc2)cc1OC	none (no result: CYP2C19 activ, CYP2C9 inh, CYP2C19 inhib, CYP2C9 activ)
COc1ccc(CNc2ccccc2SC)cc1OC	CYP2C19 inhib 83
O=C(Nc1ccc(F)cc1)C1CCC(N2C(=O)c3ccccc3C2=O)CC1 (stereo unspecified)	CYP2C9 inh 51, CYP2C19 inhib 78
Cc1cc(S(=O)(=O)Nc2c(C)ccc3nsnc23)ccc1F	CYP2C9 inh 51, CYP2C19 inhib 84
Oc1[nH]c2ccccc2c1C=Nc1ccc2c(c1)OCO2	none
O=C1CC(c2ccc3c(c2)OCO3)c2cc3c(cc2N1)OCO3 (stereo unspecified)	CYP2C9 inh 60, CYP2C19 inhib 64
CCOC(=O)C1=C(CSc2nccn2C)NC(=O)NC1c1ccc2c(c1)OCO2 (stereo unspecified)	CYP2C19 inhib 88
COc1ccc(C(CNC(=O)CN2C(=O)NC3(CC(C)CC(C)(C)C3)C2=O)N2CCOCC2)cc1 (stereo unspecified)	none
Cc1cc(C)c2nc3s/c(=C/c4ccc5c(c4)n(C)c(=O)n5C)c(=O)n3c2c1	none
CCOC(=O)CNC(=O)c1sc2ncnc(N3CCc4ccccc4C3)c2c1C	CYP2C9 inh 98, CYP2C19 inhib 79
O=C(Oc1nsnc1N1CCOCC1)c1ccccc1	CYP2C19 inhib 64
COc1ccc(NS(=O)(=O)c2ccc(NC(=S)NC(=O)C(C)C)cc2)cc1	CYP2C9 inh 64.5, CYP2C19 inhib 79.1
CCOCCCNC(=O)C1CCC(=O)N1CCc1ccccc1 (stereo unspecified)	none
CCOc1ccc(-c2nc(CSCC(=O)NC3CCCc4ccccc43)c(C)o2)cc1 (stereo unspecified)	CYP2C19 inhib 65
CSC1=C(C#N)C(c2cccs2)CC(=O)N1C (stereo unspecified)	none (no result: Measles CPE)
CS(=O)(=O)c1ccc2nc(NC(=O)Nc3cccc(Cl)c3)sc2c1	none
COc1cccc(C(=O)Nc2ccccc2)c1	none
COc1cc(/C=C/C(C)=O)cc(OC)c1OC	none
Cc1cccc(OCC(=O)Nc2ccc(C(=O)NCc3cccnc3)cc2)c1	CYP2C19 inhib 52.8
CCS(=O)(=O)c1ccc2oc(Nc3ccccc3C)nc2c1	CYP2C9 inh 54.2, CYP2C19 inhib 59.0
Cn1c(SCc2ccccc2Cl)nnc1-c1cnccn1	CYP2C19 inhib 77.4
CN1c2ccccc2C(O)=C(C(=S)Nc2ccc(Cl)cc2)S1(=O)=O	CYP2C9 inh 97.3
O=C(Nc1nc(-c2ccc(S(=O)(=O)N3CCCC3)cc2)cs1)C1COc2ccccc2O1 (stereo unspecified)	CYP2C9 inh 92.2, CYP2C19 inhib 61.8
CSc1nc2[nH]ncc2c(=O)n1-c1ccccc1	none (no result: CYP2C19 activ, CYP2C9 inh, CYP2C19 inhib, CYP2C9 activ)
CC1CCCC(C)N1C(=O)CSc1nnc(NC(=O)Cc2cccs2)s1 (stereo unspecified)	Measles CPE 46
O=C(CCC(=O)c1cccs1)NCc1ccc(Cl)cc1	none
CCCc1nc2ccc(NC(=O)c3ccco3)cc2c(=O)n1Cc1ccc(Cl)cc1	none
COC(=O)c1ccc(NCCc2csc(-c3ccc(C)cc3)n2)c([N+](=O)[O-])c1	CYP2C9 inh 60, CYP2C19 inhib 52
CC(C)(C)N/N=C1\CC(c2ccccc2)Oc2ccccc21 (stereo unspecified)	none (no result: CYP2C19 activ, CYP2C9 inh, CYP2C19 inhib, CYP2C9 activ)
CCc1ccc2c(c1)[C@]1(C(=O)N2)[C@@H]2C(=O)N(Cc3ccccc3)C(=O)[C@@H]2[C@@H]2CCCN21	CYP2C9 inh 68, CYP2C19 inhib 75
Cc1cnc(C(=O)Nc2nnc(C3CC3)s2)cn1	none
O=C(Cn1nc(-c2ccccc2)c2ccccc2c1=O)NCC1CCCO1 (stereo unspecified)	none
CCn1c(/N=C/c2c[nH]c3ccccc23)nc2ccccc21	CYP2C9 inh 90, CYP2C19 inhib 61
C=CCc1cc(Cl)ccc1OCCCNC(C)CC (stereo unspecified)	none (no result: CYP2C19 activ, CYP2C9 inh, CYP2C19 inhib, CYP2C9 activ)

Bioassay records as filed in PubChem BioAssay.
